Laboratory results taken from PubChem BioAssay (NCATS).
Records with an inconclusive call do not appear. Calls of active or inactive are those of the source. The call rests on the fitted dose curve; in most records, active means well fitted curve in the direction sought with a large enough effect; inconclusive means small, poorly fitted or top-dose-only effect, or another doubt; inactive means no such curve, though single readings can be large; an effect the other way counts as inactive or inconclusive.

What was measured:
[1] = Quantitative High-Throughput drug screen in 47 multiple myeloma cell lines against the NCATS MIPE library collection: FR4_PLB cell viability assay (AID 1918924; further: nearly all actives have a fitted effect of over 35% in size)
Method in brief: (§1)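 Primary qHTS used for cherry-picking: cells at 500/well, library compounds for 48 h (37C, 5% CO2), luminescent ATP assay.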

[2] = Quantitative High-Throughput drug screen in 47 multiple myeloma cell lines against the NCATS MIPE library collection: Delta47_JCRB cell viability assay (AID 1918925; further: nearly all actives have a fitted effect of over 45% in size)
Method in brief: (§2)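 Relative luminescence from CellTiter-Glo served as the viability signal, referenced to DMSO-treated (100%) and cell-free medium (0%) controls. Treatment lasted 48 hours at 37C with 500 cells per well.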

[3] = Quantitative High-Throughput drug screen in 47 multiple myeloma cell lines against the NCATS MIPE library collection: AMO1_DSMZ cell viability assay (AID 1918927; further: nearly all actives have a fitted effect of over 30% in size)
Method in brief: as §2

[4] = Quantitative High-Throughput drug screen in 47 multiple myeloma cell lines against the NCATS MIPE library collection: ARP1_JJKsccF8 cell viability assay (AID 1918928; further: nearly all actives have a fitted effect of over 40% in size)
Method in brief: (§3)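 ATP readout (CellTiter-Glo), 48 h drug incubation, 37 °C/5% CO2, 500 cells per well; normalisation to DMSO (100%) and media-only (0%) controls.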

[5] = Quantitative High-Throughput drug screen in 47 multiple myeloma cell lines against the NCATS MIPE library collection: ARD_JJKsccE7 cell viability assay (AID 1918929)
Method in brief: as §2

[6] = Quantitative High-Throughput drug screen in 47 multiple myeloma cell lines against the NCATS MIPE library collection: Karpas620_DSMZ cell viability assay (AID 1918959); further: nearly all actives have a fitted effect of over 30% in size
Method in brief: as §1

[7] = Quantitative High-Throughput drug screen in 47 multiple myeloma cell lines against the NCATS MIPE library collection: KMM1_JCRB cell viability assay (AID 1918960); further: nearly all actives have a fitted effect of over 30% in size
Method in brief: as §3

[8] = Quantitative High-Throughput drug screen in 47 multiple myeloma cell lines against the NCATS MIPE library collection: KHM11_PLB cell viability assay (AID 1918962); further: nearly all actives have a fitted effect of over 35% in size
Method in brief: as §1

[9] = Quantitative High-Throughput drug screen in 47 multiple myeloma cell lines against the NCATS MIPE library collection: JIM1_ECACC cell viability assay (AID 1918964)
Method in brief: as §2

[10] = Quantitative High-Throughput drug screen in 47 multiple myeloma cell lines against the NCATS MIPE library collection: JJN3_DSMZ cell viability assay (AID 1918966; further: nearly all actives have a fitted effect of over 50% in size)
Method in brief: as §2

[11] = Quantitative High-Throughput drug screen in 47 multiple myeloma cell lines against the NCATS MIPE library collection: H1112_PLB cell viability assay (AID 1918967; further: nearly all actives have a fitted effect of over 30% in size)
Method in brief: as §2

[12] = Quantitative High-Throughput drug screen in 47 multiple myeloma cell lines against the NCATS MIPE library collection: Karpas25_ECACC cell viability assay (AID 1918968; further: nearly all actives have a fitted effect of over 35% in size)
Method in brief: as §2

[13] = Quantitative High-Throughput drug screen in 47 multiple myeloma cell lines against the NCATS MIPE library collection: KMS27_JCRB cell viability assay (AID 1918970); further: nearly all actives have a fitted effect of over 30% in size
Method in brief: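 ATP-based viability (CellTiter-Glo luminescence) is measured in cells treated 48 h with approved and investigational drugs at 37 °C. Controls are DMSO-only wells for full viability and media-only wells for none.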

[14] = Quantitative High-Throughput drug screen in 47 multiple myeloma cell lines against the NCATS MIPE library collection: KMS12BM_JCRB cell viability assay (AID 1918971); further: nearly all actives have a fitted effect of over 35% in size
Method in brief: (§4)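 We plated 500 myeloma cells per well, pinned in MIPE 4.0 compounds, and incubated for 48 hours at 37C. ATP was then quantified with CellTiter-Glo, with DMSO and media-only wells defining 100% and 0%.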

[15] = Quantitative High-Throughput drug screen in 47 multiple myeloma cell lines against the NCATS MIPE library collection: KMS12PE_JCRB cell viability assay (AID 1918972); further: nearly all actives have a fitted effect of over 30% in size
Method in brief: as §4

[16] = Quantitative High-Throughput drug screen in 47 multiple myeloma cell lines against the NCATS MIPE library collection: KMS20_JCRB cell viability assay (AID 1918973); further: nearly all actives have a fitted effect of over 45% in size
Method in brief: as §2

[17] = Quantitative High-Throughput drug screen in 47 multiple myeloma cell lines against the NCATS MIPE library collection: EJM_DSMZ cell viability assay (AID 1918926; further: nearly all actives have a fitted effect of over 30% in size)
Method in brief: as §2

[18] = Quantitative High-Throughput drug screen in 47 multiple myeloma cell lines against the NCATS MIPE library collection: INA6_PLB cell viability assay (AID 1918965; further: nearly all actives have a fitted effect of over 55% in size)
Method in brief: as §4

[19] = Quantitative High-Throughput drug screen in 47 multiple myeloma cell lines against the NCATS MIPE library collection: Karpas417_ECACC cell viability assay (AID 1918961); conditions: Karpas417 myeloma viability, CellTiter-Glo ATP luminescence, 48 h; viability (% of DMSO): at 45.8 µM (top of the series)
Method in brief: as §4

[20] = Quantitative High-Throughput drug screen in 47 multiple myeloma cell lines against the NCATS MIPE library collection: JIM3_ECACC cell viability assay (AID 1918963; further: nearly all actives have a fitted effect of over 35% in size)
Method in brief: as §1
Potency means the concentration at half of the fitted maximal effect.

Row | SMILES | Potency [1] | Potency [2] | Potency [3] | Potency [4] | Potency [5] | Potency [6] | Potency [7] | Potency [8] | Potency [9] | Potency [10] | Potency [11] | Potency [12] | Potency [13] | Potency [14] | Potency [15] | Potency [16] | Potency [17] | Potency [18] | Potency [19] | Potency [20]
1 | CC(C)c1ccccc1Cc1cc(C(=O)Nc2ccc(S(=O)(=O)c3ccccc3C(C)(C)C)cc2)c(O)c(O)c1O | 9.35 µM (active) | 7.43 µM (active) | inactive | 14.8 µM (active) | inactive | inactive | inactive | 7.43 µM (active) | inactive | 14.8 µM (active) | 6.62 µM (active) | 3.72 µM (active) | inactive | 3.72 µM (active) | inactive | 9.35 µM (active) |  |  |  | 
2 | C=CC(=O)Nc1cc2c(Nc3ccc(F)c(Cl)c3)ncnc2cc1OCCCN1CCOCC1 | 14.8 µM (active) | 2.96 µM (active) |  | 5.9 µM (active) |  |  |  | inactive |  | 16.6 µM (active) | 4.69 µM (active) | 2.64 µM (active) |  | 14.8 µM (active) |  | 0.526 µM (active) | 7.43 µM (active) | 0.833 µM (active) |  | 
3 | Cc1c(C)n(Cc2ccc(-c3ccccc3C(=O)O)cc2)c2ccc(C(=O)N[C@@H](C)c3ccc([N+](=O)[O-])cc3)cc12 | inactive | 23.5 µM (active) | 0.118 µM (active) |  |  | 0.0935 µM (active) | 0.935 µM (active) |  | 0.0935 µM (active) |  | 18.7 µM (active) | 5.26 µM (active) | 0.0833 µM (active) |  | 0.118 µM (active) | 11.8 µM (active) |  | 18.7 µM (active) | 0.0187 µM (active) | 13.2 µM (active)
4 | CN[C@H]1CCc2cc(OC)c(OC)c(OC)c2-c2ccc(OC)c(=O)cc21 | inactive | 0.001 µM (active) |  | 0.0015 µM (active) |  | inactive |  |  | inactive | 0.0187 µM (active) |  |  |  | 0.0017 µM (active) |  |  |  | 0.001 µM (active) | 0.059 µM (active) | 
5 | Cn1c(CNc2ccc(C(=N)N)cc2)nc2cc(C(=O)N(CCC(=O)O)c3ccccn3)ccc21 | inactive |  | inactive | inactive | inactive | inactive | inactive | inactive | inactive |  | inactive |  | inactive | inactive | inactive |  | 0.0006 µM (active) |  |  | inactive
6 | CNC(=O)CN1CCC(Oc2cc3c(Nc4cccc(Cl)c4F)ncnc3cc2OC)CC1 | 0.0264 µM (active) | 0.0187 µM (active) |  | 0.0372 µM (active) | 0.001 µM (active) | 0.001 µM (active) | 0.0148 µM (active) | 0.0372 µM (active) | 0.001 µM (active) |  |  | 0.0187 µM (active) | 0.001 µM (active) | 0.0187 µM (active) | 0.0105 µM (active) | 0.0418 µM (active) |  | 0.0235 µM (active) |  | 0.0332 µM (active)
7 | CC(O)C1C(=O)N2C(C(=O)O)=C(SC3CNC(C(=O)N(C)C)C3)C(C)C12 (stereo not drawn) | inactive | inactive |  |  | inactive | inactive | inactive | inactive |  |  | inactive |  | inactive | inactive |  |  | inactive | inactive |  | inactive
8 | Cc1ccc(S(=O)(=O)Nc2cc(Cl)ccc2C(=O)Nc2nc(-c3ccccc3)cs2)cc1 | 20.9 µM (active) | 4.69 µM (active) |  | 20.9 µM (active) | 7.43 µM (active) |  | 4.18 µM (active) |  |  | 18.7 µM (active) |  | 5.26 µM (active) |  | 16.6 µM (active) | 2.64 µM (active) |  |  | 8.33 µM (active) |  | 5.26 µM (active)
9 | CNC(=O)c1c(F)cccc1Nc1nc(Nc2cc3c(cc2OC)CCN3C(=O)CN(C)C)nc2[nH]ccc12 | 10.5 µM (active) | 0.0526 µM (active) |  | 5.26 µM (active) |  |  |  | 9.35 µM (active) |  | 6.62 µM (active) | 1.87 µM (active) | 0.0935 µM (active) | inactive | 14.8 µM (active) |  | 0.118 µM (active) | 0.209 µM (active) |  | inactive | 0.105 µM (active)
10 | CCn1cc(-c2ccnc3[nH]c(-c4cccc(CN(C)C)c4)cc23)c(-c2ccc(NC(=O)N(C)C)cc2)n1 | 20.9 µM (active) | 3.32 µM (active) |  | 5.9 µM (active) | 8.33 µM (active) | 20.9 µM (active) | 3.32 µM (active) | 3.32 µM (active) | 5.26 µM (active) | 16.6 µM (active) | 14.8 µM (active) | 4.18 µM (active) | 7.43 µM (active) | 13.2 µM (active) | 5.26 µM (active) | 4.18 µM (active) |  |  | 1.87 µM (active) | 
11 | Cc1cn(-c2cc(NC(=O)c3ccc(C)c(Nc4nccc(-c5cccnc5)n4)c3)cc(C(F)(F)F)c2)cn1 | 20.9 µM (active) | inactive |  |  |  | inactive | 0.264 µM (active) | inactive |  | 18.7 µM (active) | inactive | inactive |  | 20.9 µM (active) | inactive |  | 18.7 µM (active) |  |  | inactive
12 | COc1c(OCCCN2CCOCC2)ccc2c3n(c(=NC(=O)c4cnc(N)nc4)nc12)CCN3 | 2.88 µM (active) | 0.182 µM (active) |  | 0.0288 µM (active) | 0.0144 µM (active) | 0.102 µM (active) | 0.0129 µM (active) | 0.575 µM (active) | 0.0072 µM (active) | 3.23 µM (active) |  |  | 0.0457 µM (active) | 5.75 µM (active) | 0.0724 µM (active) | 0.0512 µM (active) |  | 6.45 µM (active) | 0.0081 µM (active) | 
